Screens from PubChem.
The list is not random: actives were taken first. Their share in the collection is about 11%.
G9a inh: qHTS Assay for Inhibitors of Histone Lysine Methyltransferase G9a | Histone-lysine N-methyltransferase EHMT2 (Homo sapiens), Q96KQ7 | hit rate 8.8% among 350,000 | Potency, µM (series often up to 102 µM), for inactives: top-dose activity, negative = inhibition, most hits filed as inhibitors | AID 504332, 2011 | G9a H3K9 monomethylation, AlphaScreen, 2 h; note: % is set by controls: 0 for no effect and ±100 for the full control effect; nearly all actives have a fitted effect of over 75% in size
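G9a (20 nM) was preincubated 15 min with compound, then reacted 2 h at room temperature with 500 nM biotin-H3K9 peptide and 20 µM SAM. Monomethyl-H3K9 detected by AlphaScreen using anti-H3K9me1 antibody.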
HP1b chromo inh: HTS for Inhibitors of HP1-beta Chromodomain Interactions with Methylated Histone Tails; AID 540317, 2011; AlphaScreen HP1-beta / biotin-H3K9me3 peptide binding; hit rate 0.56% among 390,000; Potency, µM (highest dose often 114 µM), inactives show top-dose activity change, negative = inhibition, hits mostly inhibitors; Chromobox protein homolog 1 (Homo sapiens), P83916; note: nearly all actives have a fitted effect of over 70% in size
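Compound inhibition of the preformed complex between 50 nM HP1-beta and 50 nM biotinylated H3K9me3 peptide was read by AlphaScreen. Buffer was PBS pH 7.4 with 0.01% Tween-20. Incubations ran 30 min at room temperature, with 10 ug/mL donor/acceptor beads.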
BAZ2B block: qHTS Assay for Inhibitors of BAZ2B. Bromodomain adjacent to zinc finger domain protein 2B (Homo sapiens), Q9UIF8. hit rate 4.4% among 360,000. Potency, µM (doses to about 114 µM), for inactives: top-dose activity change, negative = inhibition, hits mostly inhibitors. AlphaScreen BAZ2B-H3K14Ac peptide displacement; note: % is set by controls: 0 for no effect and ±100 for the full control effect; nearly all actives have a fitted effect of over 60% in size
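BAZ2B 50 nM plus b-H3(5-23)K14Ac 50 nM, PBS pH 7.4/0.01% Tween-20, 30 min RT; compound added (max 110 uM), 30 min RT; streptavidin donor/Ni-chelate acceptor beads 10 ug/mL final, 20 min dark; AlphaScreen read.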
L3MBTL1 block: qHTS Assay for the Inhibitors of L3MBTL1 | AlphaScreen L3MBTL1–H3K9me1 peptide binding | Potency, µM (highest dose often 57.1 µM), for the others: top-dose activity, negative = inhibition, hits mostly inhibitors | AID 485360, 2010 | hit rate 0.66% among 230,000 | Lethal(3)malignant brain tumor-like protein 1 (Homo sapiens), Q9Y468; note: % is set by controls: 0 for no effect and ±100 for the full control effect; nearly all actives have a fitted effect of over 60% in size
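Read-out is AlphaScreen signal from streptavidin donor and nickel chelate acceptor beads (10 ug/mL final each) bridging L3MBTL1 (50 nM) and biotinylated K9-monomethylated H3(1-15) peptide (75 nM), after 30 min compound exposure at room temperature.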
JMJD2A Tudor: qHTS Assay for Inhibitors of JMJD2A-Tudor Domain; Lysine-specific demethylase 4A (Homo sapiens), O75164; Potency, µM (series often up to 114 µM), without a hit: at the highest dose activity change, negative = inhibition, most hits filed as inhibitors; AlphaScreen JMJD2A-Tudor / H3K4me3 peptide binding; hit rate 4.4% among 390,000; note: % is set by controls: 0 for no effect and ±100 for the full control effect; nearly all actives have a fitted effect of over 50% in size
The depositor's hits bear a star; ? = inconclusive; nt = not tested or not shown; [ ] = remark or other dose. Calls come from the whole dose curve; as a rule, active = well fitted inhibition curve with a large enough effect; inconclusive = small, poorly fitted or top-dose-only effect; inactive = no such curve, though single readings can be large or run the other way. Potency is the fitted concentration of half-maximal effect.

SMILES	G9a inh	HP1b chromo inh	BAZ2B block	L3MBTL1 block	JMJD2A Tudor
O=C1CC(N2CCOCC2)C(=O)N1c1cccc(Cl)c1 (stereo unspecified)	44.7µM*	56.4%	8.9%	12.3%	-6.6%
CCCC(=O)N(C)c1nnc(-c2ccc(OC)cc2)s1	44.7µM*	22.7%	-3.2%	10.0%	-4.2%
COc1ccc(CN(Cc2ccco2)c2cnc(S(C)(=O)=O)nc2C(=O)Nc2ccc(C)c(Cl)c2)cc1	?	-1.5%	?	nt	?
COCCn1c(SCC(=O)c2c(C)[nH]c3ccccc23)nc2cc(C(=O)NC(C)C)ccc2c1=O	8.1%[59 µM]	1.9%	3.1%	nt	-26.0%
COc1ccccc1NC(=S)NNC(=O)c1ccc(Cl)cc1Cl	20µM*	14.4%	8.6%	12.4%	-18.1%
Cc1ccc(S(=O)(=O)NNC(=O)c2ccncc2)cc1	-2.2%	6.3%	-1.1%	-1.1%	79.4µM*
Cc1[nH]n(-c2ccccc2)c(=O)c1N=Nc1ccc(C(N)=O)cc1	nt	8.6%	-9.1%	2.3%	-11.9%
C=CCn1c(O)c(N=Nc2ccccc2C)c2ccccc21	3.98µM*	?	-37.0%	-0.9%	?
S=c1[nH]nc(-c2cccnc2)n1C1CCCCC1	20µM*	25.5%	3.9%	9.3%	5.01µM*
COc1cccc(N2CCN(C(=O)c3cnn(-c4ccc(C)cc4C)c3C3CCN(C(=O)OC(C)(C)C)CC3)CC2)c1	?	2.1%	-23.9%[57.1 µM]	nt	?
CCC(C)(C)NC(=S)Nc1ccccc1C	9.6%	33.3%	-16.3%	-3.8%	-16.1%
O=C(CN1CCN(c2ccccc2O)CC1)Nc1ccc([N+](=O)[O-])cc1Br	?	12.6%	nt	nt	-15.8%
O=C(Nc1cccc(C(F)(F)F)c1)c1scc2c1OCCO2	1.2%	2.8%	1.1%	21.9%	50.1µM*
O=C(CCCn1c(=O)c2ccccc2n(CC(=O)Nc2cccc(Cl)c2)c1=O)NCc1ccc2c(c1)OCO2	6.5%[59 µM]	33.9%	-1.4%	nt	-10.6%
Cc1ccc(S(=O)(=O)N2CCOCC2)cc1C(=O)NNC(=O)c1ccoc1C	10.0%	20.4%[57 µM]	nt	-31.6%	-1.3%
COc1cc2[nH]c3c(N4CCN(c5ccc(Cl)cc5)CC4)ncnc3c2cc1OC	-1.7%	28.1%	?	-10.1%	-10.9%
COc1ccccc1N(CC(O)CN1CCCC1)S(=O)(=O)c1ccccc1 (stereo unspecified)	?	-4.3%	-2.9%	nt	-22.1%
Cc1ccc(S(=O)(=O)NNC(=O)c2cccnc2)cc1	7.8%	11.1%	nt	nt	-13.0%
CCOc1ccccc1NC(=O)c1c(NCc2ccc(C)o2)sc2c1CCCCC2	5.01µM*	-14.4%	-19.2%	nt	?
COc1cc(OC)c2c(-c3ccccc3)cc(=O)oc2c1C(CCN1CCCCC1)c1ccc2c(c1)OCO2 (stereo unspecified)	1.1%[12.7 µM]	-19.8%	?	nt	?
CCN(Cc1ccccc1)C(=O)Nc1ccc2c(c1)N(C)C(=O)c1ccccc1S2	-28.5%[59 µM]	6.3%	-34.1%	nt	-20.5%
Cc1cccc(C(=O)NNS(=O)(=O)c2ccc(F)cc2)c1	nt	24.6%	-8.9%	6.4%	-3.0%
COc1cc(NC(=O)CSc2nc(C)c(C)c(C)n2)c(C)cc1[N+](=O)[O-]	50.1µM*	31.5%	2.9%	7.9%	-10.7%
Cc1ccc(NC(=O)C2CCCN(c3ncnc4c3nc3n4CCCCC3)C2)c(Br)c1 (stereo unspecified)	0.1%[59 µM]	34.2%	1.3%	nt	3.6%
CC(C)(C)OC(=O)N1CCN(c2ccc([N+](=O)[O-])cc2)CC1	-7.7%	38.1%	?	-2.9%	-15.2%
Cc1sc2ncn(CC(=O)N3CCN(c4ccccc4)CC3)c(=O)c2c1S(=O)(=O)N1CCC(C)CC1	-47.3%[59 µM]	5.1%	-17.4%	nt	-27.6%
CC(=O)N1CCc2cc(C(=O)CN3CCC(C)CC3)ccc21	17.8µM*	39.2%	-4.5%	5.5%	-21.1%
CCOC(=O)c1ccc(NC(=O)c2c(NCc3cccc(OC)c3OC)sc3c2CCC3)cc1	14.1µM*	28.1%	0.5%	nt	-19.6%
Cc1sc(-c2ccccn2)nc1OC(=O)c1ccc(Cl)cc1	?	-3.2%	0.9%	9.7%	25.1µM*
